For one sequence, binding signal results are on record in paper PMC7862700, “An all-to-all approach to the identification of sequence-specific readers for epigenetic DNA modifications on cytosine”.

Common to all, as to assay: DAPPL (digital affinity profiling via proximity ligation, sequencing); 10 mM Tris-HCl pH 7.5, 50 mM NaCl, 1 mM DTT, 4% glycerol, room temperature, 30 min; GST-TFs on glutathione beads, 16-mer random dsDNA library, 0.1% formaldehyde crosslink after washing; high values mean tight binding
One assay deals with T1, FEV (Homo sapiens, UniProt Q99581 1-238).
T1 sequence: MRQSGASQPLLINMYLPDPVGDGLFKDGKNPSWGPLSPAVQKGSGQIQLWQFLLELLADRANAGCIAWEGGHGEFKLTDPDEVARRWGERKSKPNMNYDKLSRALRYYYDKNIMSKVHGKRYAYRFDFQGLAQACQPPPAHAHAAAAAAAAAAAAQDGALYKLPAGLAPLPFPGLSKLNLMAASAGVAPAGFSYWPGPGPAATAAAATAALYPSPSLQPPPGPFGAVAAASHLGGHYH
Particulars: protein: recombinant; tags: N-terminal GST; dsDNA, one strand shown. Put shortly: (§1)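 Binding signal is given per hexamer as its read frequency for a factor divided by its frequency in the tag-only sample. GST-fused human transcription factors were expressed in yeast, captured on glutathione beads, barcoded with DNA and pooled with that sample, then incubated with 200 nmole of a 16-mer random double-stranded DNA library in Tris/NaCl/DTT/glycerol buffer for 30 min at room temperature. The pools were then washed, crosslinked, proximity-ligated, amplified by PCR and sequenced on an Illumina NextSeq500.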

The target in a further assay is ETV5 (Homo sapiens, UniProt P41161 1-510). Particulars: protein: recombinant; tags: N-terminal GST; dsDNA, one strand shown. Put shortly:
as §1

The target of another assay is HSF1 (Homo sapiens, UniProt Q00613 1-529). The following applies: protein: recombinant; tags: N-terminal GST; chain copies: 3; dsDNA, one strand shown. Put shortly: as §1
The target of a further assay is T2, SPIC (Homo sapiens, UniProt Q8N5J4 1-248).
T2 sequence: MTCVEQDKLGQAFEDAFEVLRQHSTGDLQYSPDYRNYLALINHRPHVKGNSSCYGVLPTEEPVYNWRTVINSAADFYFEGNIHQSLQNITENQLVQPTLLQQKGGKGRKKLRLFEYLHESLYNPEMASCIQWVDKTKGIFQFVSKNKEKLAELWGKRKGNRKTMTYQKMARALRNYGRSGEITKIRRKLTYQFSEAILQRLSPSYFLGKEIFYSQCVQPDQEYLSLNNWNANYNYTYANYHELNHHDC
The following applies: protein: recombinant; tags: N-terminal GST; dsDNA, one strand shown. Put shortly:
as §1

In a further assay the target is ELF4 (Homo sapiens, UniProt Q99607 1-663). The following applies: protein: recombinant; tags: N-terminal GST; dsDNA, one strand shown. The gist of the method: as §1
The next assay concerns the target T3, ELK4 (Homo sapiens, UniProt P28324-2 1-405).
T3 sequence: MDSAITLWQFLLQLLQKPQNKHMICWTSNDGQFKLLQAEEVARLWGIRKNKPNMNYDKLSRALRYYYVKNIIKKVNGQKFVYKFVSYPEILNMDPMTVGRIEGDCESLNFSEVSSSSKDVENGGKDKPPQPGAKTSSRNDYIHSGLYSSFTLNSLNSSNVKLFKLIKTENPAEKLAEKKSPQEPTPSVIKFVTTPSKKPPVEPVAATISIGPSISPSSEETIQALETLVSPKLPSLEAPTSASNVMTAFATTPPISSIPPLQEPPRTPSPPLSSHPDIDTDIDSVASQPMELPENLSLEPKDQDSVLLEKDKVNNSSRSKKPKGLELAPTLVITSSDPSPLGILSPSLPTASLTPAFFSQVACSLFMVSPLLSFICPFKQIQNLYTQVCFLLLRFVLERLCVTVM
Particulars: protein: recombinant; tags: N-terminal GST; dsDNA, one strand shown. The gist of the method: as §1

The target of a further assay is T4, ETV2 (Homo sapiens, UniProt O00321 1-342).
T4 sequence: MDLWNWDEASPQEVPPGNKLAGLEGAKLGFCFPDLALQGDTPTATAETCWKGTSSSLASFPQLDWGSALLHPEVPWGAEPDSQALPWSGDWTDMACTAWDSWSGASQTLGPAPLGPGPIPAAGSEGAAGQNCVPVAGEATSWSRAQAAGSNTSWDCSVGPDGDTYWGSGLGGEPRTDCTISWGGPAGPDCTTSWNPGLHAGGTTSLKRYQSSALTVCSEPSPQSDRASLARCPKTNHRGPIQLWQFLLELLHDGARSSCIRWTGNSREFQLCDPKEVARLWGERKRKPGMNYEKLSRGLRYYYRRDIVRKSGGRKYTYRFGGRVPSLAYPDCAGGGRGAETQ
Particulars: protein: recombinant; tags: N-terminal GST; dsDNA, one strand shown. Put shortly:
as §1

A further assay deals with T5, ELF3 (Homo sapiens, UniProt P78545 1-371).
T5 sequence: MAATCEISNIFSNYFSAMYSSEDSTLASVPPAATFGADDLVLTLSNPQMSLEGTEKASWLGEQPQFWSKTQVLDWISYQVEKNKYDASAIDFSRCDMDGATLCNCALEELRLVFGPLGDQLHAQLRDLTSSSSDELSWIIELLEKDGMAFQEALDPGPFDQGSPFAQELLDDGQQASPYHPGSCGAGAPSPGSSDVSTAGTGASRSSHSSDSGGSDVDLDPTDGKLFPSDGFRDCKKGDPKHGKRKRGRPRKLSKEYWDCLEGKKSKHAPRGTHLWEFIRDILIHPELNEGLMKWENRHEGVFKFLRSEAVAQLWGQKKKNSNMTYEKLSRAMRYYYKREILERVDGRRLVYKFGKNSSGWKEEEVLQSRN
The following applies: protein: recombinant; tags: N-terminal GST; dsDNA, one strand shown. The gist of the method: as §1

For another assay, the target named is CRX (Homo sapiens, UniProt O43186 1-299). The following applies: protein: recombinant; tags: N-terminal GST; dsDNA, one strand shown. The gist of the method:
as §1

The target in the next assay is ETV1 (Homo sapiens, UniProt P50549 1-477). Particulars: protein: recombinant; tags: N-terminal GST; dsDNA, one strand shown. The gist of the method:
as §1

The next assay concerns the target T6, ERF (Homo sapiens, UniProt P50548 1-548).
T6 sequence: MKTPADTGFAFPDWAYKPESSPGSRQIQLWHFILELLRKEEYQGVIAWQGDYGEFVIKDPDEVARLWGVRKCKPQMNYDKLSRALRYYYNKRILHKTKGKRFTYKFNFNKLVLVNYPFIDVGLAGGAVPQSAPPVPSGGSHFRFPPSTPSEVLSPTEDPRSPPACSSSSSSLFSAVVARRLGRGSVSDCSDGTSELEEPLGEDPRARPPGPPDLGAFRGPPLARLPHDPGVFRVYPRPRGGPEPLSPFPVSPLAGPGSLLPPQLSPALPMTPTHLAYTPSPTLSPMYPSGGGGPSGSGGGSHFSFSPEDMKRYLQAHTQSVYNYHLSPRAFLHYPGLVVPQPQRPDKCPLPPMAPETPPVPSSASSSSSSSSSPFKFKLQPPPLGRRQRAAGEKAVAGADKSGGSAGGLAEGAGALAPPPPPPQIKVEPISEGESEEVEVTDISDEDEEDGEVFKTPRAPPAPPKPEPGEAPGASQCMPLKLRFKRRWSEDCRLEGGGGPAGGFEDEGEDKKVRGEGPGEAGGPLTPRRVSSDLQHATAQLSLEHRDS
The following applies: protein: recombinant; tags: N-terminal GST; dsDNA, one strand shown. The gist of the method:
as §1

The next assay deals with T7, ETV3L (Homo sapiens, UniProt Q6ZN32 1-361).
T7 sequence: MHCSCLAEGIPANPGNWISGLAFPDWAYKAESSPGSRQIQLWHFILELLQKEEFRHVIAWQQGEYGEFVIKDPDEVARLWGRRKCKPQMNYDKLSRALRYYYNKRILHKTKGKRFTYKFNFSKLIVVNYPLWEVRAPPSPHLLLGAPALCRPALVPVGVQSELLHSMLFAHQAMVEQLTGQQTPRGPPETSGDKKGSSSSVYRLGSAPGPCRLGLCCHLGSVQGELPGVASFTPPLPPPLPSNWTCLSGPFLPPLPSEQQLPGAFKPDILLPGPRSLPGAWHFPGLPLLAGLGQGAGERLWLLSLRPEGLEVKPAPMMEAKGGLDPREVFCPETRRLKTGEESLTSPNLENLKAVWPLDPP
The following applies: protein: recombinant; tags: N-terminal GST; dsDNA, one strand shown. The gist of the method: as §1

The next assay concerns the target T8, ETS2 (Homo sapiens, UniProt P15036 1-469).
T8 sequence: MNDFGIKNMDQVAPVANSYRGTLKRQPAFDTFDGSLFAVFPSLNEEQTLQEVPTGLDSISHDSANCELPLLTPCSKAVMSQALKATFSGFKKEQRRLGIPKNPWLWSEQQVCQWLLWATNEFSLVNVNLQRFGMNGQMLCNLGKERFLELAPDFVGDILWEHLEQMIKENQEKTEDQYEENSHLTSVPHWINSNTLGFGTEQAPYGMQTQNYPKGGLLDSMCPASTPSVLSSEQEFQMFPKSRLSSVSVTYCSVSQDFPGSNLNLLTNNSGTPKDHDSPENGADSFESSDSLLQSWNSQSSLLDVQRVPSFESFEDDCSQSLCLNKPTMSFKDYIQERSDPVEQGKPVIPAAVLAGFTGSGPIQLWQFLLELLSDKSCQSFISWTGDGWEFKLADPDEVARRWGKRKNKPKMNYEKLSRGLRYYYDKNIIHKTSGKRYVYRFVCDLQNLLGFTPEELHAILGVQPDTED
The following applies: protein: recombinant; tags: N-terminal GST; dsDNA, one strand shown. The gist of the method:
as §1

The next assay addresses T9, SPDEF (Homo sapiens, UniProt O95238 1-335).
T9 sequence: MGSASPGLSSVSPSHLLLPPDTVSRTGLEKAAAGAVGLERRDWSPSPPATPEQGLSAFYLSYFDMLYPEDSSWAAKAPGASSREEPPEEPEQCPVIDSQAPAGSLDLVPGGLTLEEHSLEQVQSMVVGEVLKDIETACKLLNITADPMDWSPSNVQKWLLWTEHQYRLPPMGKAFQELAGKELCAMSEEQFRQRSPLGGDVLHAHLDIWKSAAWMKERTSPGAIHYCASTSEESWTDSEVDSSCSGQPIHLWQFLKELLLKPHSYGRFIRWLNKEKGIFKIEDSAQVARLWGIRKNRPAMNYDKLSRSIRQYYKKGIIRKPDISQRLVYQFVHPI
The following applies: protein: recombinant; tags: N-terminal GST; dsDNA, one strand shown. The gist of the method:
as §1

The target of the next assay is T10, ETV7 (Homo sapiens, UniProt Q9Y603 1-341).
T10 sequence: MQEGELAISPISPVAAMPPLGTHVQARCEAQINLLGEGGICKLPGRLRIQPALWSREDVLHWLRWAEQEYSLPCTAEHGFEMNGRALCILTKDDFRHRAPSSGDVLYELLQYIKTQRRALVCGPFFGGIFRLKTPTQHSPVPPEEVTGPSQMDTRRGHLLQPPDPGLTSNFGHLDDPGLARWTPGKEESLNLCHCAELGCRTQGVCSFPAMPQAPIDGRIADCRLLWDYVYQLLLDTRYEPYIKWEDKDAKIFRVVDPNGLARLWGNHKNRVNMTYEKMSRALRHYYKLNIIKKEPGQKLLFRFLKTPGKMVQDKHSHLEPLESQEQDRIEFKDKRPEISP
The following applies: protein: recombinant; tags: N-terminal GST; dsDNA, one strand shown. Put shortly: as §1

The next assay deals with T11, ELF5 (Homo sapiens, UniProt Q9UKW6-2 1-255).
T11 sequence: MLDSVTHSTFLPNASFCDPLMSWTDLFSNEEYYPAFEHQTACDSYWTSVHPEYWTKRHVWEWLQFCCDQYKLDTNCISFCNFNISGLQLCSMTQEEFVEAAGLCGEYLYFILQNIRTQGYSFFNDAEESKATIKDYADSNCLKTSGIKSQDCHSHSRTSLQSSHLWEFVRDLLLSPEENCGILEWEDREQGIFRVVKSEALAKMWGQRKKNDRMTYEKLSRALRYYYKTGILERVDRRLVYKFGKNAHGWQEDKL
Particulars: protein: recombinant; tags: N-terminal GST; dsDNA, one strand shown. The gist of the method: as §1

A further assay concerns the target T12, ETV3 (Homo sapiens, UniProt P41162-2 1-143).
T12 sequence: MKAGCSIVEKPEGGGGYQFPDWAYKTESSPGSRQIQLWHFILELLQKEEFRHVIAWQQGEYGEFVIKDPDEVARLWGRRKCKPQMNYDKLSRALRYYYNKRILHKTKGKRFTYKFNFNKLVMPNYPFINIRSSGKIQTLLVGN
Particulars: protein: recombinant; tags: N-terminal GST; dsDNA, one strand shown. Put shortly:
as §1

For the next assay, the target named is ETV6 (Homo sapiens, UniProt P41212 1-452). Particulars: protein: recombinant; tags: N-terminal GST; dsDNA, one strand shown. The gist of the method: as §1
Sequence of ETV6 (P41212 whole entry): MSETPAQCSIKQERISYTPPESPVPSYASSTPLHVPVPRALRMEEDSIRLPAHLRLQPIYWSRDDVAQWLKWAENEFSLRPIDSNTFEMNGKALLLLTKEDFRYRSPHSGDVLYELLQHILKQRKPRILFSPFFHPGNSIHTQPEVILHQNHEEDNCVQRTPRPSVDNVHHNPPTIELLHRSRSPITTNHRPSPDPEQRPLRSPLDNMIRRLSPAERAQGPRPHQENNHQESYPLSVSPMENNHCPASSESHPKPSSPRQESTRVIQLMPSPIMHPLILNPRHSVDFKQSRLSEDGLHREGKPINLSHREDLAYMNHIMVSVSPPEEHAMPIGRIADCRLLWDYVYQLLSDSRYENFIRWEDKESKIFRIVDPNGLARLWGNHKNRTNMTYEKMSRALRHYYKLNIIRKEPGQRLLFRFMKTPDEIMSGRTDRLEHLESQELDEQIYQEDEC

Sequence of ELF4 (Q99607 whole entry): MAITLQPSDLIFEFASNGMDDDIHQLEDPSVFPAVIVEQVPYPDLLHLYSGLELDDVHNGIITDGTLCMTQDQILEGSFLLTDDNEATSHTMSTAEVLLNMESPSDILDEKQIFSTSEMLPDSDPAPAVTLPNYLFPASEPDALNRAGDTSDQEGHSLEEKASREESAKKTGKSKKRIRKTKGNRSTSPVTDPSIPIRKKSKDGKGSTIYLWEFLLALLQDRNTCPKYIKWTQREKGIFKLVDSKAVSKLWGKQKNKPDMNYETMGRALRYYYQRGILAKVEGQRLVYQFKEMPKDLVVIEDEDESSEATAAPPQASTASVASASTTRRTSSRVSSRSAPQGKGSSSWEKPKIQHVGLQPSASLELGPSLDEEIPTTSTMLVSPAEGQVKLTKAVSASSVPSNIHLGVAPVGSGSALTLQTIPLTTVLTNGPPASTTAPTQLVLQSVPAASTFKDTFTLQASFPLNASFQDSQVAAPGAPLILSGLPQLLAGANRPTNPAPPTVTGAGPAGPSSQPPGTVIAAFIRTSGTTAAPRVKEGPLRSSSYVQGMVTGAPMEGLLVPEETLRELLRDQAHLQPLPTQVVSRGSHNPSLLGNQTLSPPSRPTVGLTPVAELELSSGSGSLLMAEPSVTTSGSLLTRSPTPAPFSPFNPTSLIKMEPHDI
Sequence of CRX (O43186 whole entry): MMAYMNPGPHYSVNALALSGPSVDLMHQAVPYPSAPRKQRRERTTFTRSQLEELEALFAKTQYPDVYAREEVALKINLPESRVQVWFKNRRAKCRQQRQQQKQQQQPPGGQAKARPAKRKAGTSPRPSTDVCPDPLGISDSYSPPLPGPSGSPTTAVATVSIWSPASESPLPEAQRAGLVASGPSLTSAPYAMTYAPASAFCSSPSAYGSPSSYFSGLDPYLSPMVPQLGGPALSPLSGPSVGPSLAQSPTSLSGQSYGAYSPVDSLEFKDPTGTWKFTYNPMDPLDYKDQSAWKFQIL
Sequence of ETV1 (P50549 whole entry): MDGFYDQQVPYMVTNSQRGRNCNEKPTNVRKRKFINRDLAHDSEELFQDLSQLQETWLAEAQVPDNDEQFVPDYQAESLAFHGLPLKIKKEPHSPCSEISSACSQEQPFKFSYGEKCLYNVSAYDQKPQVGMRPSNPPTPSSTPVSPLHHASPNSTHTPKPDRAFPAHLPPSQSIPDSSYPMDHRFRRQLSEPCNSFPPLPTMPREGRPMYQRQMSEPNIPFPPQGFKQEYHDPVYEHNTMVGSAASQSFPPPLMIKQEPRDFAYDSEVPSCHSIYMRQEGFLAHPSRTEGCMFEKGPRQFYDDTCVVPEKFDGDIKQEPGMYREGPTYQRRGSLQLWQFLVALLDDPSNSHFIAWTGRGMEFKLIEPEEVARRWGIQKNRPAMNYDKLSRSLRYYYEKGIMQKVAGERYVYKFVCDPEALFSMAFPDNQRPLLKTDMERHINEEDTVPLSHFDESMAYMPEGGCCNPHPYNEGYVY
Sequence of HSF1 (Q00613 whole entry): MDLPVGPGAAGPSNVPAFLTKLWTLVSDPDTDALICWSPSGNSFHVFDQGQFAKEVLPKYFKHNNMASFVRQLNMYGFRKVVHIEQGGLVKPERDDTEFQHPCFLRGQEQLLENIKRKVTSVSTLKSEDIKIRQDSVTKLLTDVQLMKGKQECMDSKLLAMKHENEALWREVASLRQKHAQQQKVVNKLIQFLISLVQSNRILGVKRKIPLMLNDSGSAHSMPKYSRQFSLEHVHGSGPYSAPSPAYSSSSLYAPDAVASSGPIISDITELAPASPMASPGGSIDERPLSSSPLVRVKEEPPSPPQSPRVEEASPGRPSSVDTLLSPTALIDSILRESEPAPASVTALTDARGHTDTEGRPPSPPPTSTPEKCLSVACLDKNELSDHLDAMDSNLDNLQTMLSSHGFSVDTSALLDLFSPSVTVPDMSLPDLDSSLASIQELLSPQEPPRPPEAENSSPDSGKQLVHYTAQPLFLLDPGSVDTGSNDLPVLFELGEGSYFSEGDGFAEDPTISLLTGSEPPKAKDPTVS
Sequence of ETV5 (P41161 whole entry): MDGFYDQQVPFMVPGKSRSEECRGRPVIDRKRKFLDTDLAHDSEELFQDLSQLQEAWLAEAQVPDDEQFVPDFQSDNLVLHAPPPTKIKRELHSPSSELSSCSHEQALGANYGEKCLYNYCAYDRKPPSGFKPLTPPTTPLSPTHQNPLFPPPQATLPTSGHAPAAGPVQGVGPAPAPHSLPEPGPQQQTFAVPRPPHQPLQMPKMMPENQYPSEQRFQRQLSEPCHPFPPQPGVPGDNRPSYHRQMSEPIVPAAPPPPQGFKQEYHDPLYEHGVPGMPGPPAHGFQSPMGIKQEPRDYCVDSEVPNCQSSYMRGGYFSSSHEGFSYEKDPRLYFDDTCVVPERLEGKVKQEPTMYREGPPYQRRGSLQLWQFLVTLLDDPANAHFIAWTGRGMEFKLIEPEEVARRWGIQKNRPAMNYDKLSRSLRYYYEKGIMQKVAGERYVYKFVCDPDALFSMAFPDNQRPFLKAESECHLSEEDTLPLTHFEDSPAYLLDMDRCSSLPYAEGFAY

Regarding GGCTCC, the binding signal with FEV was 1.35 fold enrichment (6-mer frequency, TF over GST control); in the assay with ETV5, 1.37 fold enrichment (6-mer frequency, TF over GST control); with HSF1 it was 1.13 fold enrichment (6-mer frequency, TF over GST control); in the assay with SPIC it was 1.16 fold enrichment (6-mer frequency, TF over GST control); with ELF4 it was 1.24 fold enrichment (6-mer frequency, TF over GST control); with ELK4 it was 1.29 fold enrichment (6-mer frequency, TF over GST control). Further, the binding signal in the assay with ETV2 was 1.43 fold enrichment (6-mer frequency, TF over GST control); with ELF3, 1.32 fold enrichment (6-mer frequency, TF over GST control); with CRX, 1.1 fold enrichment (6-mer frequency, TF over GST control); with ETV1, 1.24 fold enrichment (6-mer frequency, TF over GST control); with ERF it was 1.28 fold enrichment (6-mer frequency, TF over GST control); in the assay with ETV3L it was 1.27 fold enrichment (6-mer frequency, TF over GST control). In addition, the binding signal in the assay with ETS2 was 1.21 fold enrichment (6-mer frequency, TF over GST control); in the assay with SPDEF, 1.48 fold enrichment (6-mer frequency, TF over GST control); with ETV7, 1.25 fold enrichment (6-mer frequency, TF over GST control); in the assay with ELF5, 1.33 fold enrichment (6-mer frequency, TF over GST control); in the assay with ETV3, 1.3 fold enrichment (6-mer frequency, TF over GST control); with ETV6, 1.25 fold enrichment (6-mer frequency, TF over GST control).
